Among the test systems are SR leukemia; RPMI-8226 leukemia; OVCAR-8 ovarian; OVCAR-5 ovarian; OVCAR-4 ovarian; SK-OV-3 ovarian; IGROV1 ovarian; OVCAR-3 ovarian; HS 578T breast; NCI/ADR-RES ovarian.
What all share (test): NCI-60 one-dose screen, 48 h (100 = growth as untreated, 0 = no growth, -100 = all killed)
Holding throughout (conditions): 10 µM unless noted

SMILES strings stand for the structures. This is part of a sample that, as a whole, favours compounds with a hit. Of some 83,000 tested, about 20% had one in any assay.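 Method: cells in 96-well plates; compound added at one concentration; 48 h incubation; percent growth measured; values under 10 scored active.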 Unmarked numbers belong to inactive results. Activity calls are given as the source filed them.

Growth data for eleven compounds are collected here from PubChem BioAssay (NCI).

With `CC(=O)CCS(=O)c1ccccc1` (stereo not given), the growth in the assay with SR leukemia was 85.1%; in the assay with RPMI-8226 leukemia, 104%; in the assay on OVCAR-8 ovarian, 104%; in the assay on OVCAR-5 ovarian it was 108%; in the assay on OVCAR-4 ovarian it was 106%; in the assay with SK-OV-3 ovarian, 110%. The growth was 105% with IGROV1 ovarian, 101% with OVCAR-3 ovarian, 98.4% in the assay on HS 578T breast and 99.1% in the assay on NCI/ADR-RES ovarian.
As to `CCOC(=O)C1=NN(c2ccccc2)C2=NC(=O)/C(=C\c3cn(-c4ccccc4)nc3-c3cc4ccccc4o3)C(=O)N12`, the growth in the assay on SR leukemia was 98%; with RPMI-8226 leukemia it was 83%; in the assay with OVCAR-8 ovarian, 100%; with OVCAR-5 ovarian it was 106%; in the assay with OVCAR-4 ovarian, 103%; in the assay on SK-OV-3 ovarian, 97.6%. Moreover, the growth is 89.1% in the assay on IGROV1 ovarian, 103% in the assay with OVCAR-3 ovarian, 97.9% in the assay on HS 578T breast and 106% in the assay with NCI/ADR-RES ovarian.
As to `CCCCCCCCCCCCOC(=N)N(C)C`, the growth was 82.4% in the assay on SR leukemia; 99.7% in the assay on RPMI-8226 leukemia; 98.9% in the assay with OVCAR-8 ovarian; 99.4% in the assay on OVCAR-5 ovarian; 117% in the assay on OVCAR-4 ovarian; 97.3% in the assay on SK-OV-3 ovarian. Besides, the growth with IGROV1 ovarian was 106%; with OVCAR-3 ovarian, 92.6%; with HS 578T breast, 97.1%; in the assay on NCI/ADR-RES ovarian it was 102%.
As to `COC(=O)[C@H](Cc1cn(C)cn1)NC(=O)[C@H](Cc1c[nH]c2ccccc12)NC(=O)Nc1cc(C(F)(F)F)cc(C(F)(F)F)c1`, the growth in the assay with SR leukemia was -42.8% [100 µM] (active); with RPMI-8226 leukemia, -38.4% [100 µM] (active); in the assay with OVCAR-8 ovarian it was -78.5% [100 µM] (active); in the assay on OVCAR-5 ovarian, -73.6% [100 µM] (active); with OVCAR-4 ovarian, -50.7% [100 µM] (active); in the assay with SK-OV-3 ovarian, -89.9% [100 µM] (active). The growth in the assay with IGROV1 ovarian was -46.2% [100 µM] (active); in the assay on OVCAR-3 ovarian it was -95.7% [100 µM] (active); in the assay with HS 578T breast, 10.4% [100 µM]; with NCI/ADR-RES ovarian, 69.7% [100 µM].
As for `CNCCCNCCCCNCCCN1C(=O)c2ccc3c4c(ccc(c24)C1=O)C(=O)N(CCCNCc1ccccc1OC)C3=O`, the growth is 12% with SR leukemia; 15% in the assay on RPMI-8226 leukemia; 41.9% in the assay with OVCAR-8 ovarian; 55.9% with OVCAR-5 ovarian; -10.8% (active) in the assay on OVCAR-4 ovarian; 54.4% with SK-OV-3 ovarian. Moreover, the growth was 12.7% in the assay on IGROV1 ovarian, 6.09% (active) with OVCAR-3 ovarian, 12.5% with HS 578T breast and 43.4% in the assay with NCI/ADR-RES ovarian.
For the compound `CC(=O)OC1CC2C3CCC4C[C@@H](NC(=O)C=C(C)C)CC[C@]4(C)C3CC[C@]2(C)[C@H]1C(C)N(C)C` (stereo not given in full), the growth was -21% (active) in the assay on SR leukemia; 13.9% with RPMI-8226 leukemia; 45.1% in the assay with OVCAR-8 ovarian; 58.9% in the assay with OVCAR-5 ovarian; -8.18% (active) with OVCAR-4 ovarian; 25.8% in the assay with SK-OV-3 ovarian. In addition, the growth with IGROV1 ovarian was 33.6%; with OVCAR-3 ovarian, -4.96% (active); with HS 578T breast it was 0.863% (active); in the assay with NCI/ADR-RES ovarian, 41.7%.
Turning to `O=C1Nc2c(c(=O)n(-c3ccccc3)c3ccccc23)C(c2ccc(Cl)cc2)N1` (stereo not given), the growth is 77.8% with SR leukemia; 90.5% with RPMI-8226 leukemia; 82.4% with OVCAR-8 ovarian; 101% with OVCAR-5 ovarian; 105% with OVCAR-4 ovarian; 89.8% with SK-OV-3 ovarian. In addition, the growth is 84% in the assay on IGROV1 ovarian, 106% in the assay on OVCAR-3 ovarian, 70.2% with HS 578T breast and 99.7% in the assay with NCI/ADR-RES ovarian.
For the compound `Cc1nc2ccccc2c(=O)n1-c1cccc(OCc2cn(-c3cccc(O)c3)nn2)c1`, the growth in the assay on SR leukemia was 86.3%; in the assay on RPMI-8226 leukemia, 71.5%; in the assay with OVCAR-8 ovarian, 88.6%; with OVCAR-5 ovarian, 111%; in the assay on OVCAR-4 ovarian, 89.6%; with SK-OV-3 ovarian it was 103%. In addition, the growth in the assay on IGROV1 ovarian was 99.2%; in the assay with OVCAR-3 ovarian it was 91.5%; with HS 578T breast it was 87.4%; in the assay with NCI/ADR-RES ovarian, 98%.
As to `CCCNC(=O)Oc1ccc(/C(=C(/C)Cc2ccc(OC)cc2)c2ccc(OCCN3CCCC3)cc2)cc1`, the growth is -20.2% (active) in the assay on SR leukemia; 49.5% with RPMI-8226 leukemia; 79.5% in the assay on OVCAR-8 ovarian; 88.4% with OVCAR-5 ovarian; 61.5% with OVCAR-4 ovarian; 81.3% in the assay with SK-OV-3 ovarian. Further, the growth in the assay with IGROV1 ovarian was 81.9%; in the assay on OVCAR-3 ovarian, 83.6%; in the assay with HS 578T breast, 58.3%; with NCI/ADR-RES ovarian, 75.9%.
Turning to `CC(C)(C)c1ccc(OCCOC(=O)CBr)cc1`, the growth with SR leukemia was 44.7%; with RPMI-8226 leukemia, 88.2%; with OVCAR-8 ovarian, 83.8%; with OVCAR-5 ovarian, 104%; with OVCAR-4 ovarian, 98.8%; in the assay with SK-OV-3 ovarian, 104%. Besides, the growth in the assay on IGROV1 ovarian is 2.57% (active); in the assay on OVCAR-3 ovarian, 101%; with HS 578T breast, 108%; in the assay with NCI/ADR-RES ovarian it was 108%.
With `O=c1c2c(c3ccccc3n1-c1ccccc1)NC(=S)NC2c1ccc(Cl)cc1` (stereo not given), the growth in the assay with SR leukemia is 26%; with RPMI-8226 leukemia, 8.62% (active); with OVCAR-8 ovarian, 41.3%; in the assay on OVCAR-5 ovarian it was 45.5%; in the assay on OVCAR-4 ovarian it was 76%; in the assay with SK-OV-3 ovarian, 50.3%. Also, the growth in the assay with IGROV1 ovarian is 40.1%; with OVCAR-3 ovarian, 47.5%; in the assay with HS 578T breast, -3.16% (active); with NCI/ADR-RES ovarian, 78.3%.
